# Paper PMC7862700, “An all-to-all approach to the identification of sequence-specific readers for epigenetic DNA modifications on cytosine”
# Experiments:
# Test in all cases: DAPPL (digital affinity profiling via proximity ligation, sequencing); 10 mM Tris-HCl pH 7.5, 50 mM NaCl, 1 mM DTT, 4% glycerol, room temperature, 30 min; GST-TFs on glutathione beads, 16-mer random dsDNA library, 0.1% formaldehyde crosslink after washing; high values mean tight binding
# Settings in all cases: protein: recombinant; tags: N-terminal GST; dsDNA, one strand shown
# [1] = biological target: T1, FLI1 (Homo sapiens, UniProt Q01543 1-452)
# T1 sequence: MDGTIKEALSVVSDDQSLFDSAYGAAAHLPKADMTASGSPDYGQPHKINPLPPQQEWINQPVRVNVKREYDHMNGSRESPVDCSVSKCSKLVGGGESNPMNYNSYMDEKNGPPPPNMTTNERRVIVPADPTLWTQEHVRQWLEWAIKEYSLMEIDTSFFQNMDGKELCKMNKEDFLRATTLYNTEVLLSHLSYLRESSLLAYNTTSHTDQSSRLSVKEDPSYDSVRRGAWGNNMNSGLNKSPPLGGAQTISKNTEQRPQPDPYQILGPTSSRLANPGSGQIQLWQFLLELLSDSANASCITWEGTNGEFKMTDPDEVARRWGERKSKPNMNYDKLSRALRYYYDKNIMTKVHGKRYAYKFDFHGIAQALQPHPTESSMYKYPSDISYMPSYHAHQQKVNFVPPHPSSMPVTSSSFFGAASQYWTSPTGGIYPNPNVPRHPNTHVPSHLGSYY
# Outline: (§1)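 Sequencing on an Illumina NextSeq500 followed washing, crosslinking with 0.1% formaldehyde, proximity ligation (BsaI/T4 ligase, 1 h, 37 °C) and PCR amplification of pools that had been incubated for 30 min at room temperature with 200 nmole of a random double-stranded 16-mer DNA library in Tris/NaCl/DTT/glycerol buffer. Each pool held DNA-barcoded human transcription factors, expressed in yeast as GST fusions and captured on glutathione beads, plus a tag-only sample. Binding signal is a hexamer's read frequency for a factor divided by its frequency in the tag-only sample.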
# [2] = biological target: T2, ELK1 (Homo sapiens, UniProt P19419 1-428)
# T2 sequence: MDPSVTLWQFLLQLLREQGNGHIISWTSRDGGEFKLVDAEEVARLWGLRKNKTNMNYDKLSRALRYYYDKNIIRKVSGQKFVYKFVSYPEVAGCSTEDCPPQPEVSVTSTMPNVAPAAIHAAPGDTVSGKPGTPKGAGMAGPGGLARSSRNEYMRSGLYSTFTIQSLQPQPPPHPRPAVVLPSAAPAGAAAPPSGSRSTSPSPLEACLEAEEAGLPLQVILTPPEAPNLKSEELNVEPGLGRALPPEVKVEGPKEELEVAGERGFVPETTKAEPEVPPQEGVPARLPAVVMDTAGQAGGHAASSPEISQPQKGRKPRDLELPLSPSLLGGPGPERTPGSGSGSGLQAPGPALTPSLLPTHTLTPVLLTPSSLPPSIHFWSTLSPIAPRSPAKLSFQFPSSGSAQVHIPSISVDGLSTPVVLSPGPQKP
# Outline: as §1
# [3] = biological target: T3, GABPA (Homo sapiens, UniProt Q06546 1-454)
# T3 sequence: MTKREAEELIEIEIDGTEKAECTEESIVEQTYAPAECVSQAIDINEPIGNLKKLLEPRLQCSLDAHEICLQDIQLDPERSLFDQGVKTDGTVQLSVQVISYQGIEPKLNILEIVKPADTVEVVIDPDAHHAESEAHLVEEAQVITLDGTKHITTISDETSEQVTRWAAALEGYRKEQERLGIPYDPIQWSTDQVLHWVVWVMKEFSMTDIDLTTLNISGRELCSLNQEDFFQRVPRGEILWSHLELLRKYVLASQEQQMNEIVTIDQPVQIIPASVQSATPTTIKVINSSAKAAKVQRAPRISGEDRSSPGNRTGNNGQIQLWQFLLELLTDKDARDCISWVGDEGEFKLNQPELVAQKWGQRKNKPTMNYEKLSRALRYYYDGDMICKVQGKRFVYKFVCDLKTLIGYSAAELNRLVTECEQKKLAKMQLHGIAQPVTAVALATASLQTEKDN
# Outline: as §1
# [4] = biological target: T4, ERG (Homo sapiens, UniProt P11308 1-479)
# T4 sequence: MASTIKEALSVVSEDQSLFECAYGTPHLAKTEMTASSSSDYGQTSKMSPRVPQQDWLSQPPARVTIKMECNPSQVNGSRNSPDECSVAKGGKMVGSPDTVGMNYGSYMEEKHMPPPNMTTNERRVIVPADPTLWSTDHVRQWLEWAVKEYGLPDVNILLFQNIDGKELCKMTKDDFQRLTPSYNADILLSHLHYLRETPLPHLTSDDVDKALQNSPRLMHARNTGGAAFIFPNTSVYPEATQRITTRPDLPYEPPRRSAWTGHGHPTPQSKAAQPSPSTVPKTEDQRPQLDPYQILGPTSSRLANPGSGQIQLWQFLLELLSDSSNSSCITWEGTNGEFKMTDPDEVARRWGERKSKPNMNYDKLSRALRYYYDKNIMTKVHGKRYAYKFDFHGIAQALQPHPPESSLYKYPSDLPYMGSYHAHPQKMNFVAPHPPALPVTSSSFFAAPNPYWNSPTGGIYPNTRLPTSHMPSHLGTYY
# Outline: as §1
# [5] = biological target: ELF1 (Homo sapiens, UniProt P32519 1-619)
# Chain of ELF1 (P32519 whole entry): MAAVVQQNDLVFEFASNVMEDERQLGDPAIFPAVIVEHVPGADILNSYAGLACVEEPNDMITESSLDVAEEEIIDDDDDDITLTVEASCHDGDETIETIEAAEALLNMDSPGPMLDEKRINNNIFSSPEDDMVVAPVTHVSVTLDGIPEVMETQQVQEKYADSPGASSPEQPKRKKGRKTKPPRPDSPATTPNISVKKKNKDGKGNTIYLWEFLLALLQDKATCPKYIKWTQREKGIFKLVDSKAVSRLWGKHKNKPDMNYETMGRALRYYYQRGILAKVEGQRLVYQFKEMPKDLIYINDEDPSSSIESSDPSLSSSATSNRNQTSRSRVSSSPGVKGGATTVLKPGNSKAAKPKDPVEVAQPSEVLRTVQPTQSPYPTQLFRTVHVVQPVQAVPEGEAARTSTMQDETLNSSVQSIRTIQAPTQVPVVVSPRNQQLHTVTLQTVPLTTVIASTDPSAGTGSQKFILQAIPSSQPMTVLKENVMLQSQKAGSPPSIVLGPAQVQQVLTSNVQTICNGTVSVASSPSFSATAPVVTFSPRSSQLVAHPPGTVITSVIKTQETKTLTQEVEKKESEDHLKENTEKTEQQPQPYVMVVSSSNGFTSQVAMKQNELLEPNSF
# Outline: as §1
# [6] = biological target: T5, EHF (Homo sapiens, UniProt Q9NZC4 1-300)
# T5 sequence: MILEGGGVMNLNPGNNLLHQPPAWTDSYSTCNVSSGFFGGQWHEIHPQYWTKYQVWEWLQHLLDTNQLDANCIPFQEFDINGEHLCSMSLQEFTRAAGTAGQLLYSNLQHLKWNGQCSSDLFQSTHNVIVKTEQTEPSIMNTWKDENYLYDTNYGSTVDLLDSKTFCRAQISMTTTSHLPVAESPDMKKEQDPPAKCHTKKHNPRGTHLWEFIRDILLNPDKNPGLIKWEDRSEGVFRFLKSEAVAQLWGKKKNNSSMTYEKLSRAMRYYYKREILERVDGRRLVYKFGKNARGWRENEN
# Outline: as §1
# [7] = biological target: SPI1 (Homo sapiens, UniProt P17947 1-270)
# Outline: as §1
# [8] = biological target: SPIB (Homo sapiens, UniProt Q01892 1-262)
# Chain of SPIB (Q01892 whole entry): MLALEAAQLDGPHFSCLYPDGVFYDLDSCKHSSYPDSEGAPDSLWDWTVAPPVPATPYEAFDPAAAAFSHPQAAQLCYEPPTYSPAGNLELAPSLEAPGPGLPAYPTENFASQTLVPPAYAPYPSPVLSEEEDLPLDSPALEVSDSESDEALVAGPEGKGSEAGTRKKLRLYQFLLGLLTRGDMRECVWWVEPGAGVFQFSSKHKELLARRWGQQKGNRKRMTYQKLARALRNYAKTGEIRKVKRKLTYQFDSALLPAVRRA
# Outline: as §1
# [9] = biological target: T6, ELK3 (Homo sapiens, UniProt P41970 1-407)
# T6 sequence: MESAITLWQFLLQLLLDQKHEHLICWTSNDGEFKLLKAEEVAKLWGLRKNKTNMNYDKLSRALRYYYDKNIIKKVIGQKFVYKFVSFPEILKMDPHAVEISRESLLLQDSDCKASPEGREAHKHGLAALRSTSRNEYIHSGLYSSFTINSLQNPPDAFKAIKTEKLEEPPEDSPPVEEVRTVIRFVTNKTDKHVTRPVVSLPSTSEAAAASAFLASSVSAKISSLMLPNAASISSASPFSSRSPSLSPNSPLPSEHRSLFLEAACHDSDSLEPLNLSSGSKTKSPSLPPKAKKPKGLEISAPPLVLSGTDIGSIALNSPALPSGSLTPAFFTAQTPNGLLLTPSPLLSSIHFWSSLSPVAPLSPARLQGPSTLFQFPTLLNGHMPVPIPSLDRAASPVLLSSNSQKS
# Outline: as §1
Sequence,binding signal [1],binding signal [2],binding signal [3],binding signal [4],binding signal [5],binding signal [6],binding signal [7],binding signal [8],binding signal [9]
ATACAC,"1.18 fold enrichment (6-mer frequency, TF over GST control)","1.19 fold enrichment (6-mer frequency, TF over GST control)","1.25 fold enrichment (6-mer frequency, TF over GST control)","1.25 fold enrichment (6-mer frequency, TF over GST control)","1.19 fold enrichment (6-mer frequency, TF over GST control)","1.22 fold enrichment (6-mer frequency, TF over GST control)","1.23 fold enrichment (6-mer frequency, TF over GST control)","1.23 fold enrichment (6-mer frequency, TF over GST control)","1.21 fold enrichment (6-mer frequency, TF over GST control)"
ATCTTA,"1.15 fold enrichment (6-mer frequency, TF over GST control)","1.07 fold enrichment (6-mer frequency, TF over GST control)","1.1 fold enrichment (6-mer frequency, TF over GST control)","1.09 fold enrichment (6-mer frequency, TF over GST control)","1.15 fold enrichment (6-mer frequency, TF over GST control)","1.04 fold enrichment (6-mer frequency, TF over GST control)","1.01 fold enrichment (6-mer frequency, TF over GST control)","1.03 fold enrichment (6-mer frequency, TF over GST control)","1.11 fold enrichment (6-mer frequency, TF over GST control)"
CTTCCA,"1.5 fold enrichment (6-mer frequency, TF over GST control)","1.42 fold enrichment (6-mer frequency, TF over GST control)","1.34 fold enrichment (6-mer frequency, TF over GST control)","1.47 fold enrichment (6-mer frequency, TF over GST control)","1.39 fold enrichment (6-mer frequency, TF over GST control)","1.53 fold enrichment (6-mer frequency, TF over GST control)","1.44 fold enrichment (6-mer frequency, TF over GST control)","1.51 fold enrichment (6-mer frequency, TF over GST control)","1.58 fold enrichment (6-mer frequency, TF over GST control)"
GTCTTT,"1.28 fold enrichment (6-mer frequency, TF over GST control)","1.21 fold enrichment (6-mer frequency, TF over GST control)","1.35 fold enrichment (6-mer frequency, TF over GST control)","1.15 fold enrichment (6-mer frequency, TF over GST control)","1.26 fold enrichment (6-mer frequency, TF over GST control)","1.2 fold enrichment (6-mer frequency, TF over GST control)","1.38 fold enrichment (6-mer frequency, TF over GST control)","1.23 fold enrichment (6-mer frequency, TF over GST control)","1.34 fold enrichment (6-mer frequency, TF over GST control)"
ATCCTA,"1.54 fold enrichment (6-mer frequency, TF over GST control)","1.34 fold enrichment (6-mer frequency, TF over GST control)","1.37 fold enrichment (6-mer frequency, TF over GST control)","1.4 fold enrichment (6-mer frequency, TF over GST control)","1.37 fold enrichment (6-mer frequency, TF over GST control)","1.3 fold enrichment (6-mer frequency, TF over GST control)","1.27 fold enrichment (6-mer frequency, TF over GST control)","1.48 fold enrichment (6-mer frequency, TF over GST control)","1.43 fold enrichment (6-mer frequency, TF over GST control)"
TGACTT,"1.38 fold enrichment (6-mer frequency, TF over GST control)","1.5 fold enrichment (6-mer frequency, TF over GST control)","1.38 fold enrichment (6-mer frequency, TF over GST control)","1.53 fold enrichment (6-mer frequency, TF over GST control)","1.44 fold enrichment (6-mer frequency, TF over GST control)","1.43 fold enrichment (6-mer frequency, TF over GST control)","1.68 fold enrichment (6-mer frequency, TF over GST control)","1.52 fold enrichment (6-mer frequency, TF over GST control)","1.27 fold enrichment (6-mer frequency, TF over GST control)"
AACTTA,"1.28 fold enrichment (6-mer frequency, TF over GST control)","1.24 fold enrichment (6-mer frequency, TF over GST control)","1.32 fold enrichment (6-mer frequency, TF over GST control)","1.18 fold enrichment (6-mer frequency, TF over GST control)","1.27 fold enrichment (6-mer frequency, TF over GST control)","1.34 fold enrichment (6-mer frequency, TF over GST control)","1.23 fold enrichment (6-mer frequency, TF over GST control)","1.23 fold enrichment (6-mer frequency, TF over GST control)","1.26 fold enrichment (6-mer frequency, TF over GST control)"
GCTAGC,"1.17 fold enrichment (6-mer frequency, TF over GST control)","1.23 fold enrichment (6-mer frequency, TF over GST control)","1.18 fold enrichment (6-mer frequency, TF over GST control)","1.22 fold enrichment (6-mer frequency, TF over GST control)","1.18 fold enrichment (6-mer frequency, TF over GST control)","1.19 fold enrichment (6-mer frequency, TF over GST control)","1.29 fold enrichment (6-mer frequency, TF over GST control)","1.17 fold enrichment (6-mer frequency, TF over GST control)","1.22 fold enrichment (6-mer frequency, TF over GST control)"
